We go through 36 compounds from the antibiotic and cytotoxicity screens of Wong et al. (2023).

Each structure is given as a SMILES string. The whole screen tested about 39,000 compounds, of which about 3,300 (8.5%) were called active. This excerpt belongs to a sample that is enriched for actives.

For the experiment, the system named is HepG2. Put plainly: cytotoxicity call (relative viability < 0.9). The note with it: 10 µM.
Consider `C[C@@H]1CN([C@H](C)CO)C(=O)c2cccc(NC(=O)c3ccncc3)c2O[C@@H]1CN(C)S(=O)(=O)c1cn(C)cn1`, for which the cytotoxicity call was “inactive”.
With `Cc1ccc(S(=O)(=O)Nc2ccc3c(c2)C(=O)N([C@H](C)CO)C[C@@H](C)[C@@H](CN(C)S(=O)(=O)c2ccccc2)O3)cc1` the entry was “inactive”; with `O=C(OCc1cccc(O)c1O[C@@H]1O[C@H](CO)[C@@H](O)[C@H](O)[C@H]1O)[C@]1(O)C(=O)[C@@H]2C=C[C@H]1c1c2ccc(O)c1O`, “inactive”.
Regarding `C[C@@H]1CN([C@H](C)CO)C(=O)c2cc(NC(=O)C3CC3)ccc2O[C@@H]1CN(C)Cc1ccc2c(c1)OCO2`, the cytotoxicity call is “inactive”.
With `Cc1ccc(S(=O)(=O)Nc2ccc3c(c2)CC(=O)N([C@@H](C)CO)C[C@H](C)[C@H](CN(C)Cc2ccc(C(F)(F)F)cc2)O3)cc1` the entry was “inactive”; with `O=C1CN(S(=O)(=O)Cc2ccccc2)C[C@H]2[C@H](c3ccc(C#Cc4ccc(F)cc4)cc3)[C@@H](CO)N12`, “inactive”.
With `CC(=O)N1[C@@H](CO)[C@H](c2ccccc2)[C@@H]1CNC(=O)CN1CCOCC1` the entry was “inactive”; with `C[C@@H]1CCCCO[C@H](CN(C)S(=O)(=O)c2ccc(F)cc2)[C@H](C)CN([C@H](C)CO)C(=O)c2cc(NC(=O)Nc3cccc4ccccc34)ccc2O1`, “inactive”; with `COc1ccccc1-c1cnc2c(c1)C(=O)N([C@@H](C)CO)C[C@@H](C)[C@@H](CN(C)C(=O)c1cccnc1)O2`, “inactive”.
To `COc1c2ccoc2nc2c(OC)c(OCC(O)C(C)(C)O)ccc12` (stereo unspecified) belongs “active”; to `CCCCCCCCCCCCCCCC[N+](C)(C)Cc1ccccc1.[Cl-]`, “active”.
On to `COc1ccc(S(=O)(=O)Nc2ccc3c(c2)CC(=O)N([C@@H](C)CO)C[C@@H](C)[C@@H](CN(C)Cc2ccc(C(=O)O)cc2)O3)cc1`, for which the cytotoxicity call was “inactive”.
With `C[C@@H]1CN([C@@H](C)CO)C(=O)c2cccc(NC(=O)Nc3cccc4ccccc34)c2O[C@H]1CN(C)S(=O)(=O)c1ccc2ncsc2c1` the entry was “inactive”.
Take `C[C@H]1CC=CC[C@H](c2cccc(Cl)c2)NC(=O)[C@H](Cc2ccccc2)N(C)C(=O)c2ccccc2O1`: the cytotoxicity call is “inactive”.
To `C[C@@H]1CCCCO[C@H](CN(C)C(=O)Nc2ccc(C(F)(F)F)cc2)[C@@H](C)CN([C@H](C)CO)C(=O)c2cc(NS(=O)(=O)c3cccs3)ccc2O1` belongs “inactive”; to `COc1ccc(NC(=O)Nc2ccc3c(c2)C(=O)N([C@H](C)CO)C[C@@H](C)[C@H](CN(C)Cc2ccccc2)OCCCC[C@H](C)O3)cc1`, “active”.
`C[C@@H]1CCCCO[C@H](CN(C)C(=O)NC2CCCCC2)[C@@H](C)CN([C@@H](C)CO)C(=O)c2cc(NC(=O)Nc3ccc(C(F)(F)F)cc3)ccc2O1`: the cytotoxicity call is “inactive”.
For `C[C@@H]1CCCCO[C@@H](CN(C)S(=O)(=O)c2ccc(Cl)cc2)[C@@H](C)CN([C@@H](C)CO)C(=O)c2cc(NC(=O)c3ccncc3)ccc2O1`, the cytotoxicity call was “inactive”.
With `C[C@H](CO)N1C[C@H](C)[C@@H](CN(C)Cc2ccc(C(F)(F)F)cc2)Oc2ccc(NC(=O)Nc3ccc4c(c3)OCO4)cc2C1=O` the entry was “inactive”; with `C[C@@H]1CN([C@H](C)CO)C(=O)c2cc(NC(=O)CCCN(C)C)ccc2O[C@@H]1CN(C)Cc1ccc(Oc2ccccc2)cc1`, “active”; with `CN1CC(=O)NC1=O`, “inactive”.
To `CCOC(=O)c1cccc([C@@H]2CC(=O)N(C(=O)OCc3ccccc3)[C@@H]2C(=O)Nc2cccc3cccnc23)c1` belongs “inactive”.
To `NC(=O)CSc1nnnn1-c1cccc(O)c1` belongs “inactive”; to `C[C@H]1CCCCO[C@@H](CN(C)C(=O)NC2CCCCC2)[C@@H](C)CN([C@@H](C)CO)C(=O)c2cc(NC(=O)NC3CCCCC3)ccc2O1`, “inactive”.
In the case of `C[C@H]1CN([C@@H](C)CO)C(=O)c2cccc(NS(=O)(=O)c3ccccc3)c2O[C@H]1CN(C)Cc1ccc(Cl)c(Cl)c1`, the cytotoxicity call is “inactive”.
In the case of `COc1ccc(CN(C)C[C@@H]2OCCCC[C@@H](C)Oc3ccc(NS(=O)(=O)c4cccs4)cc3C(=O)N([C@H](C)CO)C[C@H]2C)cc1`, the cytotoxicity call is “inactive”.
To `COc1cc2c(N3CCN(C(=O)Nc4ccc(OC(C)C)cc4)CC3)ncnc2cc1OCCCN1CCCCC1` belongs “inactive”.
Take `C[C@@H]1CCCCO[C@@H](CN(C)Cc2ccc(C(F)(F)F)cc2)[C@H](C)CN([C@H](C)CO)C(=O)c2cc(NS(=O)(=O)c3cccs3)ccc2O1`: the cytotoxicity call is “active”.
As to `C[C@H]1CN([C@@H](C)CO)S(=O)(=O)c2ccc(-c3ccc(F)cc3)cc2O[C@@H]1CN(C)S(C)(=O)=O`, the cytotoxicity call is “inactive”.
With `Cc1cccc(S(=O)(=O)N2C[C@@H](O)COC[C@@H]3O[C@@H](CC(=O)NCCCN4CCOCC4)CC[C@H]32)c1` the entry was “inactive”.
With `CC(NCCc1ccc(O)cc1)C(O)c1ccc(O)cc1.Cl` (stereo unspecified) the entry was “inactive”.
To `S=c1[nH]cnc2nc[nH]c12` belongs “active”.
As to `CC(C)NC(=O)N(C)C[C@@H]1Oc2ccc(NC(=O)NC3CCCCC3)cc2CC(=O)N([C@H](C)CO)C[C@H]1C`, the cytotoxicity call is “inactive”.
As to `COC(=O)C1=CO[C@@H](O[C@@H]2O[C@H](CO)[C@@H](O)[C@H](O)[C@H]2O)[C@@H]2[C@@H](C)[C@@H](O)C[C@H]12`, the cytotoxicity call is “inactive”.
To `C[C@@H]1CCCCO[C@H](CN(C)C(=O)NC2CCCCC2)[C@@H](C)CN([C@@H](C)CO)C(=O)c2cc(NS(=O)(=O)c3cccs3)ccc2O1` belongs “inactive”; to `COc1ccc(NC(=O)Nc2ccc3c(c2)CC(=O)N([C@H](C)CO)C[C@@H](C)[C@@H](CN(C)Cc2ccc(Cl)c(Cl)c2)O3)cc1`, “inactive”.
